Test [1] is described as follows: NCI Yeast Anticancer Drug Screen. Data for the rad50 strain (AID 155).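 Note: 0% = growth of vehicle-only cultures of the same strain.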 The following applies: S. cerevisiae rad50 strain growth inhibition; at 50.0 µM; active compounds read high. In a few lines:
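Compounds were tested on a yeast strain with an engineered DNA damage repair alteration; the reported value is growth inhibition normalised to vehicle treatment.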

The nature of test [2]: NCI Yeast Anticancer Drug Screen. Data for the mec2-1 strain (AID 157). As to conditions: S. cerevisiae mec2-1 strain, at 50.0 µM, active compounds read high. In a few lines: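 Cells of the genetically defined mec2-1 yeast strain are incubated with test compound. Inhibition of growth is calculated against vehicle-treated controls.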
Test [3] in a line: NCI Yeast Anticancer Drug Screen. Data for the sgs1 mgt1 strain (AID 161).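 Note: 0% = growth of cultures given vehicle only.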 As to conditions: S. cerevisiae sgs1 mgt1 strain, at 50.0 µM, active compounds read high. In a few lines:
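Test agents were incubated with a DNA-repair-mutant yeast strain. Growth was then read and compared against vehicle-treated controls.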

A short description of test [4]: NCI Yeast Anticancer Drug Screen. Data for the cln2 rad14 strain (AID 165).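 Note: 0% = growth equal to vehicle treated cultures.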 As to conditions: S. cerevisiae cln2 rad14 strain, at 50.0 µM, active compounds read high. In a few lines: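 The screen exposed genetically defined yeast (cln2 rad14) to test compounds and scored growth inhibition relative to vehicle-treated controls.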
A short description of test [5]: NCI Yeast Anticancer Drug Screen. Data for the bub3 strain (AID 167). The following applies: S. cerevisiae bub3 mutant strain, at 50.0 µM, active compounds read high. In a few lines: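 Growth of a checkpoint-deficient yeast mutant is measured after compound exposure. Values represent inhibition relative to vehicle.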
A short description of test [6]: NCI Yeast Anticancer Drug Screen. Data for the mlh1 rad18 strain (AID 175). As to conditions: S. cerevisiae mlh1 rad18 strain growth inhibition; at 50.0 µM; active compounds read high. In a few lines: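 Compound-treated yeast growth, normalised to vehicle controls. Strain bears defined DNA repair mutations.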

The panel holds about 79,000 compounds, 15% with a hit somewhere; the sample as a whole holds those more often. Values without a mark were called inactive. The source made the active and inactive calls. Cut-off read from the data, not from the text of the source: active = growth inhibition above about 70%; inactive = the rest.

For `CCC(CC)C(=O)OCCCCC1CCCO1` (stereo unspecified), the growth inhibition in test [1] is 6.25%; in test [2] it was 11.2%; in test [3] it was 4.75%; in test [4], -16.6%; in test [5], 12.2%; in test [6] it was -2.65%.

Take `CCNC(CC1CCCCC1)C(=O)O` (stereo unspecified): the growth inhibition in test [1] was -6.15%; in test [2], 7.5%; in test [3] it was -1.8%; in test [4] it was 14.2%; in test [5] it was 13.2%; in test [6] it was 6.35%.

Take `COc1cc([N+](=O)[O-])cc(C(C)=O)c1O`: the growth inhibition in test [1] was 17.9%; in test [2] it was 37.2%; in test [3], 31.5%; in test [4], 2.45%; in test [5] it was 15.1%; in test [6] it was 38.5%.

Take `BrCCOC(OCCBr)(c1ccccc1)c1ccccc1`: the growth inhibition in test [1] is 19.8%; in test [2], -10.9%; in test [3], 2.3%; in test [4], 11.5%; in test [5], 4.95%; in test [6], 6.3%.

Turning to `Nc1cc(Cl)cc2[nH]c(=O)c3cc(Cl)ccc3c12`, the growth inhibition is 39.8% in test [1]; 7.25% in test [2]; 13.6% in test [3]; 5.35% in test [4]; 17.2% in test [5]; 38% in test [6].

`O=[N+]([O-])c1cccc(S/N=C/c2ccccc2)c1`: the growth inhibition in test [1] was 98.8% (active); in test [2], 98.4% (active); in test [3], 99% (active); in test [4] it was 92.3% (active); in test [5] it was 98.5% (active); in test [6], 98.8% (active).

As to `CC1C(=O)CCC2CCCCC21` (stereo unspecified), the growth inhibition was 18.1% in test [1]; -17.4% in test [2]; 8.05% in test [3]; 7.95% in test [4]; 12.2% in test [5]; 17.2% in test [6].

With `CC(=O)OCC1OC=CC(OC(C)=O)C1OC(C)=O` (stereo unspecified), the growth inhibition in test [1] is -23.1%; in test [2] it was -18.8%; in test [3], -8.55%; in test [4], -5.85%; in test [5], -25.8%; in test [6], -7.5%.

For `CC1=C(C(=O)Nc2ccccc2C)C(c2ccco2)C(C(=O)Nc2ccccc2C)=C(C)N1C`, the growth inhibition in test [1] is -7.45%; in test [2], -6.6%; in test [3], -38.1%; in test [4], -15.5%; in test [5], -9.6%; in test [6], -8.8%.

As to `CC1CCc2nc(N)sc2C1` (stereo unspecified), the growth inhibition is 14.4% in test [1]; 11.9% in test [2]; 18.9% in test [3]; 8.35% in test [4]; 1.1% in test [5]; 5.9% in test [6].

In the case of `CC(=O)Nc1ccc(/C=N/NC(=S)Nc2cccc3cccnc23)cc1`, the growth inhibition in test [1] was -1.2%; in test [2], 17.9%; in test [3] it was -5%; in test [4], 10.5%; in test [5], 31.4%; in test [6], -4.45%.

`Clc1ccc(-n2cccc2)cc1`: the growth inhibition is -4.75% in test [1]; 0.25% in test [2]; 10.7% in test [3]; 5.8% in test [4]; -19.6% in test [5]; -6.3% in test [6].

For `CC/C(=N\NC(=O)c1ccncc1)c1ccc(Cl)cc1`, the growth inhibition in test [1] is 1.1%; in test [2], 9.05%; in test [3] it was -3.15%; in test [4], 17.9%; in test [5], 2.9%; in test [6], -1.95%.

Consider `CC1c2c(ccc3c2CCC=C3)CCC1CC1=CCCc2ccc3ccccc3c21` (stereo unspecified), for which the growth inhibition in test [1] is 6.7%; in test [2] it was -1.6%; in test [3], 1.1%; in test [4], -13.3%; in test [5] it was 0.1%; in test [6], 9.85%.

Take `CN(C)C(=S)SCC(=O)c1ccccc1`: the growth inhibition is -23.1% in test [1]; -27.6% in test [2]; -16.6% in test [3]; -20.2% in test [4]; -9.7% in test [5]; -10.6% in test [6].

Regarding `CCc1ccccc1NC(=S)NC1CCCCC1`, the growth inhibition was -2.7% in test [1]; -8.85% in test [2]; 0.05% in test [3]; -18.5% in test [4]; 32.2% in test [5]; -5.6% in test [6].

As for `O=C(O)c1nc(-c2ccccc2)[nH]c1C(=O)O`, the growth inhibition was 20.5% in test [1]; 5.6% in test [2]; 12.8% in test [3]; -15.8% in test [4]; 30.6% in test [5]; 24.4% in test [6].

For `c1ccc(Cc2cc(-c3cc(Cc4ccccc4)[nH]n3)n[nH]2)cc1`, the growth inhibition in test [1] is 22.2%; in test [2], 11.2%; in test [3] it was 19.4%; in test [4], 19.2%; in test [5], 5.4%; in test [6] it was 20.9%.

On to `CC1C(NNC(N)=O)Oc2cc3c(cc2C1c1ccccc1O)OCO3` (stereo unspecified), for which the growth inhibition in test [1] was -5.7%; in test [2], -25.4%; in test [3], 11.8%; in test [4] it was 10.2%; in test [5], -11.1%; in test [6], -4.75%.

For the compound `CC1COC(c2ccc(Cl)cc2)O1` (stereo unspecified), the growth inhibition in test [1] was 12.2%; in test [2], 18.1%; in test [3], 22%; in test [4] it was 20.4%; in test [5], -1.25%; in test [6] it was 12.7%.

`Cc1ccc(S(=O)(=O)Nn2c(O)c(C#N)c(-c3ccc([N+](=O)[O-])cc3)c(C#N)c2=O)cc1`: the growth inhibition in test [1] was 4.8%; in test [2] it was 6.9%; in test [3] it was -7.9%; in test [4], 15.6%; in test [5], -13.2%; in test [6], -8.8%.

For the origin of these results see PubChem BioAssay (NCI).
